From PubChem BioAssay (NCATS)
Records with an inconclusive call do not appear. Activity calls are given as the source filed them. Calls follow the shape of the dose curve; as a rule, active = well fitted cell-killing curve with a large enough effect; inconclusive = small, poorly fitted or top-dose-only effect; inactive = flat fitted curve, though single readings scatter.

Assays:
[1] = Cell Viability - LYMP2-008 (AID 980);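 also: cells exposed to compound for 24 h at 37 °C; nearly all actives have a fitted effect of over 60% in size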
How it was run: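 qHTS, human lymphoblastoid line, 2500 cells/well; 5 hr preincubation, 24 hr compound, 37 C. CellTiter-Glo ATP luminescence. AC50 via Hill equation. Tetraoctylammonium bromide positive control.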

[2] = Cell Viability - LYMP2-010 (AID 981); also: nearly all actives have a fitted effect of over 55% in size
How it was run: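 Luminescent ATP signal (CellTiter-Glo) served as the viability read-out. Cells of the human lymphoblastoid line were treated with compound over a concentration range for 24 hours at 37 C, and AC50 values came from Hill-equation modeling.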

[3] = Cell Viability - LYMP2-016 (AID 984); also: nearly all actives have a fitted effect of over 55% in size
How it was run: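 qHTS, 1536-well: 2500 LYMP2-016 cells/well, 5 hr 37 C, compound added, 24 hr 37 C, CellTiter-Glo 30 min RT, luminescence. Tetraoctylammonium bromide positive control. AC50 via Hill fit.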

[4] = Cell Viability - LYMP2-018 (AID 985);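 also: compound exposure lasted 24 hr at 37 °C; nearly all actives have a fitted effect of over 50% in size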
How it was run: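 Luminescent ATP signal (CellTiter-Glo, read after 30 min at room temperature) reports viable cells after 24 hr compound treatment at 37 C. Concentration-response data were fitted to the standard Hill equation for AC50.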

[5] = Cell Viability - LYMP1-002 - Assay at 24 hr (AID 993)
How it was run: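 Cells plated 2500/well, 5 hr 37 C; compounds added, 24 hr 37 C; CellTiter-Glo added, 30 min RT; luminescence read. Tetraoctylammonium bromide positive control. Hill-equation AC50.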

[6] = Cell Viability - LYMP1-002 - Assay at 40 hr (AID 994); also: nearly all actives have a fitted effect of over 60% in size
How it was run: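 Luminescent ATP signal served as the viability readout, with decreases taken as toxicity. Cells were treated with compounds across a concentration range for 40 hours at 37 C, and AC50 values came from standard Hill modeling.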

Measured: Potency

O=C(O)c1cc(N=Nc2ccc([N+](=O)[O-])cc2)ccc1O
inactive: all assays above
